From PubChem BioAssay
Pf Dd2 growth – inhibitors of Plasmodium falciparum Dd2 growth | P. falciparum Dd2 growth, SYBR Green, 72 h; stronger effect = lower value | activity change, % at 10 µM | hit rate 2.3% among 94,000; in the data active = activity change below about -80%; inconclusive = no clear call, values can overlap the other calls
C diff growth – blocks growth of Clostridium difficile; growth activity, negative = inhibition, % at 16 µg/mL (by protocol); Clostridium difficile clinical isolate growth, OD600, 24 h; stronger effect = lower value; hit rate 0.25% among 86,000; AID 1259249;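 active = mean growth activity at or below -80% and every replicate also at or below -80%; inconclusive = mean at or below -80% but some replicate above -80%; inactive = mean growth activity above -80%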;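 also: 0% = DMSO wells and -100% = levofloxacin 16 µg/mL wells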
* marks the source's active call; other numbers are inactive results; ? = inconclusive; . = no result shown; ! = not confirmed by another sample. This is a sample that favours compounds with a hit; in the whole collection about 2.3% have one here.

SMILES	Pf Dd2 growth	C diff growth
O=C(C[C@@H]1C[C@@H]2c3cc(NC(=O)NC4CCCC4)ccc3O[C@@H]2[C@H](CO)O1)NCc1cccnc1	10	-4
COc1cccc(C#Cc2ccc([C@@H]3[C@@H](C#N)N(C(=O)C4CCCCC4)[C@H]3CO)cc2)c1	-91*	1
NCC[C@H]1CC[C@@H](NC(=O)C2CCCC2)[C@@H](CO)O1	17	0
C[C@H](CO)N1C[C@H](C)[C@@H](CN(C)S(=O)(=O)c2ccc(F)cc2)Oc2ccc(NC(=O)Nc3ccc4c(c3)OCO4)cc2CC1=O	-23	-4
CCc1nc(N2[C@H](CO)[C@@H](c3ccccc3-c3ccccc3F)[C@@H]2C#N)sc1C	17	3
Cc1ccccc1S(=O)(=O)N1CC[C@@H]2[C@H](CO)Nc3ccc(-c4ccccc4F)cc3[C@@H]21	-12	5
COc1ccc(C#Cc2ccc3c(c2)[C@H]2[C@H](CCN2Cc2ccncc2)[C@@H](CO)N3)cc1	-92*	5
COc1ccccc1NC(=O)N1C[C@H]2[C@@H](c3ccccc31)[C@H](CO)N2C(C)=O	-40	3
CC(C)NC(=O)NCC[C@H]1CC[C@@H](NS(=O)(=O)c2ccccc2)[C@@H](CO)O1	15	6
Cc1cccc(-c2ccc(C3[C@@H]4CN(Cc5ccccc5F)C[C@H]3N4)cc2)c1 (stereo not given in full)	7	-98*
CC(=O)N1CC2(C1)[C@H](c1ccc(-c3cccc(F)c3)cc1)[C@H](CO)N2CC1CC1	-14	0
CO[C@@H]1CN(C)C(=O)c2cc(NC(=O)Nc3ccc(Cl)cc3)ccc2OC[C@H](C)NC[C@H]1C	-7	0
C[C@H](CO)N1C[C@H](C)[C@@H](CN(C)Cc2cccc(O)c2)OCc2ccccc2-c2c(n(C)c3ccccc23)C1=O	-72	-1
COc1ccc2c3c(n(C)c2c1)[C@@H](CO)N(Cc1ccncc1)CC31CCN(C(=O)C2CC2)CC1	19	.
C[C@H](CO)N1C[C@H](C)[C@@H](CN(C)Cc2ccccc2)OCCCC[C@H](C)Oc2ccc(NC(=O)Nc3ccc(C(F)(F)F)cc3)cc2C1=O	-39	20
C/C=C/c1cnc2c(c1)C(=O)N([C@@H](C)CO)C[C@@H](C)[C@H](CN(C)C(=O)Cc1ccccn1)O2	8	1
C[C@@H]1CCCCO[C@@H](CN(C)C(=O)Nc2cccc3ccccc23)[C@@H](C)CN([C@@H](C)CO)C(=O)c2cc(NC(=O)C3CCCCC3)ccc2O1	-90*	18
COc1cccc(-c2ccc3c(c2)[C@@H]2[C@@H](CCN2Cc2ccccc2OC)[C@@H](CO)N3)c1	-59	-98*
C[C@H]1CCCCO[C@@H](CN(C)CC2CCCCC2)[C@@H](C)CN([C@@H](C)CO)C(=O)c2cc(NC(=O)CCC(F)(F)F)ccc2O1	-33	8
COc1ccc(CN(C)C[C@@H]2OCCCC[C@H](C)Oc3ccc(NC(=O)Nc4ccc(F)cc4)cc3C(=O)N([C@H](C)CO)C[C@@H]2C)cc1	-20	9
COc1ccc(C#Cc2cccc(-c3nc(C(=O)Nc4ccc(-c5ccccc5)cc4)cc4c3[C@@H](CCO)N(S(=O)C(C)(C)C)C4)c2)cc1OC (stereo not given in full)	-89*	-3
COCC(=O)N1CCC2(CC1)CN(Cc1cccc(OC)c1)[C@H](CO)c1[nH]c3cc(OC)ccc3c12	?	2
CN1c2ccc(C#Cc3ccc(F)cc3)cc2[C@H]2[C@H](CCN2S(=O)(=O)c2ccccc2F)[C@@H]1CO	-9	-6
COc1ccc(S(=O)(=O)N(C)C[C@H]2OCCCC[C@H](C)Oc3ccc(NS(=O)(=O)c4cn(C)cn4)cc3C(=O)N([C@H](C)CO)C[C@H]2C)cc1	9	-5
CCC(=O)N1C[C@@H](C)[C@H](OC)CN(C)C(=O)c2cc(NC(=O)c3ccno3)ccc2OC[C@@H]1C	35	0
SMILES	Pf Dd2 growth	C diff growth
C[C@H]1CN([C@@H](C)CO)C(=O)c2cccc(NC(=O)CCCCCC(=O)Nc3ccccc3N)c2O[C@H]1CN(C)CC1CCCCC1	-83*	-3
O=C(Nc1ccccc1F)N1CCCCN2[C@H](C1)[C@H](c1ccc(/C=C/c3ccccc3)cc1)[C@@H]2CO	-14	41
Cc1noc(C)c1S(=O)(=O)N(C)C[C@@H]1OCCCC[C@H](C)Oc2ccc(NC(=O)c3ccccc3)cc2C(=O)N([C@@H](C)CO)C[C@H]1C	-88*	-1
Cc1ccc(S(=O)(=O)N[C@@H]2CC[C@H](CCNS(=O)(=O)Cc3ccccc3)O[C@H]2CO)cc1	-13	-2
COc1ccc(NC(=O)Nc2ccc3c(c2)C(=O)N([C@H](C)CO)C[C@@H](C)[C@H](CN(C)CC2CC2)OCCCC[C@H](C)O3)cc1	14	1
C[C@H]1CN([C@@H](C)CO)C(=O)Cc2cc(NS(=O)(=O)c3ccc(Cl)cc3)ccc2O[C@@H]1CN(C)Cc1ccc(C(=O)O)cc1	23	6
C[C@H]1CN([C@@H](C)CO)C(=O)c2c(c3ccccc3n2C)-c2ccccc2CO[C@@H]1CN(C)S(=O)(=O)c1ccc(C(F)(F)F)cc1	?	2
O=C1CN(Cc2ccc(F)cc2)C[C@@H]2[C@@H](c3ccc(Br)cc3)[C@@H](CO)N12	39	6
C[C@H](CO)N1C[C@H](C)[C@@H](CN(C)Cc2ccc(Cl)c(Cl)c2)Oc2ccc(NC(=O)CCCN(C)C)cc2CC1=O	-67	1
CC(C)(O)C#Cc1ccc([C@H]2[C@H](CO)N3CCCCN(C(=O)c4ccc(F)cc4)C[C@@H]23)cc1	-94*	12
CCCC#Cc1ccc2c(c1)O[C@H](CN(C)C(=O)CN(C)C)[C@H](C)CN([C@H](C)CO)S2(=O)=O	8	0
C[C@@H]1CCCCO[C@@H](CN(C)S(=O)(=O)c2ccc(Cl)cc2)[C@H](C)CN([C@H](C)CO)C(=O)c2cc(NC(=O)CCC(F)(F)F)ccc2O1	-67	-1
COc1ccc(S(=O)(=O)N(C)C[C@H]2OCCCC[C@@H](C)Oc3ccc(NC(=O)Nc4ccc5c(c4)OCO5)cc3C(=O)N([C@@H](C)CO)C[C@H]2C)cc1	-85*	-3
O=C(Cc1ccncc1)N1CC[C@@H]2[C@@H](CO)Nc3ccc(-c4cccc(F)c4)cc3[C@@H]21	-92*	1
O=C(C[C@@H]1CC[C@@H]2[C@H](COC[C@H](O)CN2C(=O)Nc2ccc(C(F)(F)F)cc2)O1)NCC1CCCCC1	4	-101*!
C[C@H]1CCCCO[C@H](CN(C)C(=O)Nc2ccc(F)cc2)[C@@H](C)CN([C@@H](C)CO)C(=O)c2cc(NC(=O)C3CCCCC3)ccc2O1	-86*	-6
O=C(C[C@H]1CC[C@@H]2[C@H](COC[C@H](O)CN2C(=O)Nc2ccc(Cl)c(Cl)c2)O1)NC1CCC1	.	-99*!
COCc1cn(CC[C@H]2CC[C@@H](NC(=O)Nc3ccccc3)[C@H](CO)O2)nn1	1	4
COc1ccccc1-c1ccc(C2[C@@H]3CN(Cc4nccs4)C[C@H]2N3)cc1 (stereo not given in full)	-53	15
C[C@@H]1CN([C@H](C)CO)C(=O)c2cc(NC(=O)Nc3ccc(C(F)(F)F)cc3)ccc2O[C@@H](C)CCCCO[C@@H]1CN(C)Cc1ccccc1	-50	29
CCc1csc(N2[C@H](C#N)[C@@H](c3ccc(-c4ccc(F)cc4)cc3)[C@@H]2CO)n1	-12	1
O=C(c1cnccn1)N1CC(=O)N2[C@H](CO)[C@@H](c3ccc(C#CCc4ccccc4)cc3)[C@@H]2C1	-72	-13
